Bioassay records deposited in PubChem BioAssay by National Center for Advancing Translational Sciences (NCATS).
KB-3-1 tox = kills parental KB-3-1 adenocarcinoma cells; KB-3-1 viability, CellTiter-Glo ATP luminescence, 72 h; Potency, µM (highest dose often 46.1 µM), actives largely listed as cytotoxic; 1.4% of 400,000 active; AID 1347075; further: on the % scale 0 is the no-effect control and ±100 the full control effect; nearly all actives have a fitted effect of over 60% in size
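Screening of KB-3-1 cells (DMEM, 10% FBS, phenol-red free) ran from lowest to highest compound concentration; after 72 h at 37 °C viability was read luminescently and curves fitted.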
KB-V1 MDR tox = KB-V1 MDR subline cytotoxicity; KB-V1 MDR cells viability, CellTiter-Glo, 72 h; AID 1347076; 3.4% of 400,000 active; Potency, µM (highest dose often 46.1 µM), hits mostly cytotoxic; further: on the % scale 0 is the no-effect control and ±100 the full control effect; nearly all actives have a fitted effect of over 60% in size
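KB-V1 MDR subline cells in DMEM (phenol-red free, 10% FBS) exposed to compounds in qHTS concentration series for 72 h at 37 degrees C. Viability read by CellTiter-Glo luminescence; concentration-effect curves fitted after normalization and correction.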
HT1080NT lethal = kills 2HG-producing HT-1080-NT fibrosarcoma cells. HT-1080-NT fibrosarcoma viability, CellTiter-Glo ATP luminescence, 48 h. Potency, µM (titrated, usually from 46.1 µM), for inactives: at the top dose activity, negative = less viability, hits mostly cytotoxic. 1.6% of 360,000 active;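 further: NT is the 2HG producing partner of a matched IDH1 knockdown line; 0% = DMSO-treated cells and -100% = media-only wells without cells; nearly all actives have a fitted effect of over 55% in size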
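Viability of the 2HG-overproducing fibrosarcoma line after 48 hours of compound exposure at 37 degrees C was determined by luminescence with CellTiter-Glo, and concentration-effect curves were then fitted and categorized.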
MCF10A rerep = DNA re-replication induction in MCF 10a cells; MCF 10A DNA re-replication, Hoechst nuclear intensity, 48 h; 2.9% of 350,000 active; Potency, µM (titrated, usually from 46.1 µM), inactives show top-dose activity, positive = re-replication, usual class: activators; further: % of control where 0% means no effect; nearly all actives have a fitted effect of over 50% in size
HT1080 IDH1KD tx = HT-1080 IDH1 knockdown cell toxicity (counter line); Potency, µM (top dose mostly 46.1 µM), for the others: top-dose activity, negative = toxicity, actives largely listed as cytotoxic; 2% of 360,000 active; AID 686971; HT-1080 IDH1 knockdown viability, ATP luminescence, 48 h;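 further: 0% = DMSO wells and -100% = cell-free medium wells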
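IDH1KD HT-1080 cells, 750/well, RPMI + 5% FBS; compound pinned after 2 h settling; 48 h, 37 °C; CellTiter-Glo luminescence; % activity normalised to DMSO and no-cell wells; curves fitted, classed by r2 and efficacy.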
SW480 rereplic = inducers of DNA re-replication in SW480 colon cancer cells. SW480 DNA re-replication, Hoechst DNA content imaging, 48 h. Potency, µM (titrated, usually from 46.1 µM), inactives show at the top dose re-replication activation, actives largely listed as activators. 1.8% of 340,000 active. AID 624297; further: % of control where 0% means no effect; nearly all actives have a fitted effect of over 55% in size
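Image-based read-out: total Hoechst fluorescence of nuclei (405 nm excitation, 500-530 nm emission), with hits raising the fraction of high-intensity nuclei. SW480 colon cells incubated 48 hr with compounds at 37 C.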
* marks the source's active call; other numbers are inactive results; i = inactive; ? = inconclusive; . = not tested or not shown; [ ] = dose if it differs, or a comment. In the library only some 7.9% were active in any assay of this set; here they are far more common. The call rests on the fitted dose curve; in most records, active means well fitted curve in the direction sought with a large enough effect; inconclusive means small, poorly fitted or top-dose-only effect, or another doubt; inactive means no such curve, though single readings can be large; an effect the other way counts as inactive or inconclusive. Potency means the concentration at half of the fitted maximal effect.

SMILES | KB-3-1 tox | KB-V1 MDR tox | HT1080NT lethal | MCF10A rerep | HT1080 IDH1KD tx | SW480 rereplic
Cc1ccc(Cl)cc1NC(=O)N[C@@H](CC(C)C)C(=O)O | i | i | 7.5% | -6.4% | 11.8% | -7.1%
CCCCCCn1c(N2CCN(c3ccccc3)CC2)nc2c1c(=O)[nH]c(=O)n2C | ? | ? | -15.5% | 12.7% | ? | 2.9%
Cc1cccc(N2CCN(C(=O)c3ccc4c(c3)c(C)c(C)n4C)CC2)c1C | i | i | . | . | . | .
Cc1[nH]n(-c2ccc(Cl)cc2)c(=O)c1C(=O)c1ccccc1 | 13µM* | 13µM* | -27.7% | 4.61µM* | ? | -19.9%
CC(=O)c1ccc2c(c1)N(C)c1ccccc1S2 | ? | 23.1µM* | 0.3% | ? | -9.7% | 1.4%
CCCCn1c(C)nc2cc(S(=O)(=O)N3CCOCC3)ccc21 | i | i | -2.1% | -0.2% | 0.0% | 3.8%
COc1ccccc1N(C(C)=O)C1=C(Cl)C(=O)c2ccccc2C1=O | i | i | 18.4µM* | . | 7.31µM* | .
COc1ccc(Cn2c(=N)c(C(=O)NC3CCCCC3)cc3c(=O)n4ccccc4nc32)cc1 | i | i | 11.6% | 4.11µM* | 21.4% | 4.61µM*
CC(CCc1ccccc1)NC(=O)C1CCN(S(=O)(=O)N2CCOCC2)CC1 (stereo not given) | i | 20.6µM* | 10.7% | ? | 25.1% | -2.8%
N#CCc1nc2c3c4c(sc3ncn2n1)CCCC4 | 2.31µM* | ? | 3.3% | 2.5% | 3.0% | 3.5%
COc1ccc(S(=O)(=O)NCCc2sc(C)nc2C)cc1F | ? | 16.4µM* | . | . | . | .
CCOC(=O)C1CCCN(C(=O)C2c3ccccc3Oc3ccccc32)C1 (stereo not given) | i | 11.6µM* | 6.4% | 10.9% | 0.7% | -3.6%
CCOC(=O)C1=C(C)NC(=O)NC1c1cccc(OC)c1OCc1ccccc1Cl (stereo not given) | i | 13µM* | -24.7% | ? | ? | 11.7%
CC(C)CNC(=O)CN(C1CCCCC1)S(C)(=O)=O | i | i | 5.4% | ? | 10.7% | 6.51µM*
CCOC(=O)c1sc2nc(CSc3ccccc3)nc(NCCN(C)C)c2c1C | i | i | 18.4µM* | ? | ? | ?
CCCOc1cccc(NC(=O)c2c(-c3ccccc3)noc2C)c1 | i | i | 4.0% | 12.6% | -1.1% | 1.1%
Cc1cccn2c(=O)c(C=O)c(N3CCSCC3)nc12 | i | i | -5.8% | -0.5% | -3.2% | 5.8µM*
OC(Cc1ccccc1)c1ncc(-c2ccc3ccccc3c2)[nH]1 (stereo not given) | i | i | ? | . | 18.4µM* | .
CCOC(=O)C1=C(CC)OC(N)=C(C#N)C1c1cc(OC)ccc1OC (stereo not given) | i | i | 7.6% | -184.1%[0.0737 µM] | 13.8% | -5.4%
CCCCCCSc1ccc(-c2nc3ccccn3c2NCCCC)cc1 | i | ? | 2.3% | ? | 3.9% | 0.4%
FC(F)(F)c1nc(N2CCCC2)ncc1-c1nnnn1-c1ccccc1 | ? | 2.91µM* | 28.6% | 16.1% | -29.3% | 10.4%
COc1cc(SC#N)ccc1N=Cc1c(C)[nH]n(-c2ccc(C)c(C)c2)c1=O | ? | ? | 20.6µM* | ? | 14.6µM* | ?
COc1ccccc1NC(=O)/C(N=Nc1ccc(C)c(S(=O)(=O)Nc2ccccc2Cl)c1)=C(\C)O | i | i | 1.8% | 2.5% | 3.0% | -5.2%
Cc1ccc(C)c(S(=O)(=O)N2CCN(c3nc(-c4cccnc4)nc4ccccc34)CC2)c1 | ? | i | -19.9% | 0.651µM* | -7.4% | -2.4%
Cc1cccc(NC(=O)CSc2nnnn2C)n1 | i | ? | 5.0% | ? | 3.8% | -6.4%
SMILES | KB-3-1 tox | KB-V1 MDR tox | HT1080NT lethal | MCF10A rerep | HT1080 IDH1KD tx | SW480 rereplic
O=c1ccnc(SCCC(F)=C(F)F)[nH]1 | i | i | 0.4% | ? | -2.2% | 2.0%
CC1=C(C)CS(=O)N(S(=O)(=O)c2ccccc2)C1 (stereo not given) | i | ? | ? | ? | ? | ?
CCCCn1c(CCl)nc2cc(S(=O)(=O)N3CCOCC3)ccc21 | ? | ? | -9.6% | ? | ? | 13µM*
COc1c(Cl)cc(Cl)cc1C(=O)Nc1ccccc1N1CCN(C(C)=O)CC1 | i | i | 11.8% | 0.0% | 18.3% | -5.1%
COc1ccc(NC(=O)CSc2nnc(CNc3ccc(F)cc3)o2)c(OC)c1 | i | i | 7.3% | 10.0% | 2.7% | -3.6%
CCN(CC(=O)Nc1ccc2c(c1)OCCO2)S(=O)(=O)c1ccc(C)cc1 | i | 16.4µM* | 9.2% | 12.5% | 4.5% | -4.0%
COc1ccccc1CNC(=O)C(=O)NCCC1CCCCN1S(=O)(=O)c1ccccc1 (stereo not given) | i | i | 0.5% | 11.3% | -2.5% | 12.8%
COc1ccccc1NC(=O)COc1ccc(Br)cc1CNCCCN1CCOCC1 | i | i | -0.6% | ? | -6.1% | ?
Cc1ccc(-n2ncc(C(=O)NCC3CCN(C4CCCC4)C3)c2C2CCN(C(=O)OC(C)(C)C)CC2)cc1 (stereo not given) | ? | i | 23.1µM* | 15.6% | ? | ?
O=C(O)c1ccc2cccnc2c1O | i | i | 4.7% | 2.2% | 18.0% | 5.6%
Cc1cc(C(=O)NCCc2ccc(Cl)cc2)no1 | i | i | -4.9% | 6.51µM* | 3.5% | -25.4%
CCOc1ccc(CCNC(=O)c2cc3sc(Cl)cc3n2C)cc1OCC | ? | i | -20.6% | 24.8% | -21.5% | 0.2%
O=c1[nH]ncc(N/N=C/c2ccccc2)c1Cl | i | ? | -15.7% | ? | -9.9% | 1.2%
CCCCCN(C(=O)CCC(=O)OCc1ccc(C(C)(C)C)cc1)c1c(N)n(CCCC)c(=O)[nH]c1=O | i | i | -27.4% | 20.6µM* | ? | -1.3%
CCN(CC)c1cc(C)c2cc(NC(=O)/C=C/c3ccccc3Cl)ccc2n1 | 13µM* | i | . | . | . | .
CN1CCCC1=Nc1c2c(nc3ccccc13)N(C)CC2 | i | i | 3.2% | 10.5% | -16.7% | -3.0%
